From PubChem BioAssay AID1851 (National Center for Advancing Translational Sciences (NCATS), 2009) come the findings set out here.

The campaign covered roughly 16,000 compounds. About 5,800 (36%) were called active. Inconclusive results (about 23%) are left out. This is one part of the list. A number with no mark means an inactive call. The call rests on the fitted dose curve; in most records, active means well fitted curve in the direction sought with a large enough effect; inconclusive means small, poorly fitted or top-dose-only effect, or effect the other way; inactive means no such curve, though single readings can be large or run the other way.
On the % scale 0 is the no-effect control and ±100 the full control effect.

The target in this test is Cytochrome P450 2C19 (Homo sapiens) (UniProt P33261). The experiment in a line: Cytochrome panel assay with activity outcomes. To be noted: recombinant CYP, pro-luciferin dealkylation, luminescence, p450-cyp2c19; series mostly up to 57.1 µM; activity, negative = inhibition: at the top concentration.
Chain of Cytochrome P450 2C19 (Homo sapiens) (P33261 whole entry, looked up): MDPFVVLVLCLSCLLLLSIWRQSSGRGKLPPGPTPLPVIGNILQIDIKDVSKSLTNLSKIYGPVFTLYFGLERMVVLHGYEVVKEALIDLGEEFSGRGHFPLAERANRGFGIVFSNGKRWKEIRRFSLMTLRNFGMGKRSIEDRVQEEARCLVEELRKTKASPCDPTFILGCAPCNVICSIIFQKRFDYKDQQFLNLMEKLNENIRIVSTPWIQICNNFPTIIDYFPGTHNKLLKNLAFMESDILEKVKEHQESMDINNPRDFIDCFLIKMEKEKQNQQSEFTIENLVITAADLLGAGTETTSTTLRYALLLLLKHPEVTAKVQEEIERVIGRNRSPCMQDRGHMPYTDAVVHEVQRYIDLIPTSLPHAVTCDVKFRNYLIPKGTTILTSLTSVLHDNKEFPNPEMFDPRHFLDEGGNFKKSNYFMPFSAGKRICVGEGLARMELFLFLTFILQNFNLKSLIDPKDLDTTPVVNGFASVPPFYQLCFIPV
With `Cc1ccc(OC(=O)c2cccc(C(=O)Oc3ccc(C)cn3)n2)nc1`, the “activity, negative = inhibition” value is -1.57%. Take `N=C(N)SCCc1ccc(CCSC(=N)N)cc1`: the “activity, negative = inhibition” value is -4%.

With `Cc1noc(C)c1C(=O)N1CCC2(CCN(C(=O)Nc3ccccc3)CC2)CC1`, the “activity, negative = inhibition” value was -16.5%. On the same count and under the same terms, the result for `CC1CCN(CC[C@@H]2CCCN2S(=O)(=O)c2cccc(O)c2)CC1` reads 15.1%. `Cc1ccc(CN2CC34C=CC(O3)C(C(=O)NCc3ccc5c(c3)OCO5)C4C2=O)cc1` (stereo not drawn): the AC50 was 15.8 µM (active). Same read-out and setting: the value for `Cc1ccc(NC(=O)Cn2nc([N+](=O)[O-])c(Br)c2C)cc1C` was 5.62 µM (active); that for `CCCCCCCCSc1nnc(CSc2nc3nc(C)cc(C)n3n2)o1` was 7.94 µM (active). `CCN1CCN(CC(=O)N2c3ccccc3CC2C)CC1` (stereo not drawn): the “activity, negative = inhibition” value was -27.5%. Same read-out and setting: the value for `Cc1ccc(-n2nc3ccc(NC(=O)c4ccc5c(c4)OCO5)cc3n2)cc1` was -26.9%. In the case of `CCOC(=O)C1CCCN(C(=O)CCCOc2cc(=O)n(C)c3ccccc23)C1` (stereo not drawn), the AC50 was 6.31 µM (active). In the case of `COc1c(Cl)cc(Cl)cc1CNCCNCCO`, the “activity, negative = inhibition” value is 14.6%.

On to `COc1ccc(CN[C@H](C)C(=O)O)cc1`, for which the activity, negative = inhibition was 24.9% [at 11.4 µM]. The same measure, in the same setting: the result for `O=C(O)/C=C/C(=O)Nc1ccccc1-c1ccccc1` reads -18.3%; that for `CN[C@@H]1NC(=O)c2ccccc2N1Cc1ccc(F)cc1`, -2.68% [at 11.4 µM].

Take `COc1ccccc1N1CCN(C[C@@H]2CN3C(=O)N(C)c4ccccc4C3=N2)CC1`: the “activity, negative = inhibition” value was -22.8%. Turning to `Cc1cc2cccc(C)c2nc1SCC(=O)N(C)c1nc(-c2ccccc2)cs1`, the “activity, negative = inhibition” value was -27.1%.

With `COC(=O)[C@@]1(Cc2ccc(F)cc2)[C@H]2c3cc(C(=O)N4CCCC4)n(CCc4ccc(O)c(O)c4)c3C[C@H]2CN1C(=O)c1ccccc1`, the AC50 was 15.8 µM (active). The same measure, in the same setting: the result for `COc1cccc(Cn2c(=O)c(CCc3ccccc3)nc3cnc(N4CCNCC4)nc32)c1` reads 25.1 µM (active). The same measure, in the same setting: the result for `Clc1ccc(CC[C@H](Cn2ccnc2)Sc2c(Cl)cccc2Cl)cc1` reads 0.00251 µM (active).

`O=CN[C@@H](Cc1cnc[nH]1)C(=O)O`: the activity, negative = inhibition was 6.59% [at 11.4 µM]. With `Cc1oc(-c2cccc(Cl)c2)[n+]([O-])c1C`, the “activity, negative = inhibition” value was -28.5%. As for `COc1cc([C@H](O)C(=O)O)ccc1O`, the “activity, negative = inhibition” value is -11.8%. Consider `N#Cc1cccc(-c2nc(Nc3ccncc3)c3ccccc3n2)c1`, for which the “activity, negative = inhibition” value is -18.2%. `COc1ccc(COc2ccsc2C(=O)Nc2ccc(Cl)c(Cl)c2)cc1`: the AC50 was 7.94 µM (active). Same read-out and setting: the value for `Cc1nc(NC(=O)c2ccccc2)sc1-c1csc(Nc2ccc(Cl)cc2Cl)n1` was 0.355 µM (active). `O=C(Nc1cc(C(F)(F)F)ccc1-n1cncn1)c1ccc(Br)cc1`: the AC50 was 2.24 µM (active). Turning to `CCOc1ccc(C(=O)Nc2ccccc2N2CCCC2)cc1`, the AC50 is 15.8 µM (active). `O=S(=O)(c1ccccc1)N1CCC2(CC1)CN(C(c1ccccc1)c1ccccc1)C2`: the “activity, negative = inhibition” value was -6.26%.

Turning to `N[C@@H](CSC(=O)c1ccccc1)C(=O)O`, the activity, negative = inhibition was 16.7% [at 11.4 µM]. Regarding `COc1cc(CNCc2ccccn2)ccc1OCc1ccc(Cl)cc1Cl`, the AC50 is 3.98 µM (active). On the same count and under the same terms, the value for `O=C(CN1CCN(S(=O)(=O)c2ccc(Cl)cc2)CC1)Nc1ccc2c(c1)OCO2` was 2.82 µM (active); that for `CCCCN1C(=O)CN(CCc2ccccc2)C(=O)C1c1ccc(OC)cc1` (stereo not drawn) was 7.08 µM (active). `COc1ccc(O[C@H]2C=C[C@@H](c3ccccc3)O[C@@H]2CON=C(C)C)cc1`: the “activity, negative = inhibition” value was -28.2% [at 11.4 µM]. As for `Cc1cc(C)cc(NC(=O)N2CCCC2C(=O)Nc2ccc(-n3cnnn3)c(C)c2)c1` (stereo not drawn), the AC50 is 0.282 µM (active). On the same count and under the same terms, the result for `FC(F)(F)c1ccccc1-c1nccc(NCc2cccs2)n1` reads 2 µM (active). Consider `CCc1cccc2c(-c3ccccc3)c3c(nc12)OCC3`, for which the AC50 is 7.94 µM (active). For `FC(F)(F)c1ccccc1-c1cncnc1NCc1cccs1`, the AC50 was 20 µM (active).

Turning to `CC(C)CCNC(=S)NC1CCCC1`, the AC50 is 10 µM (active). Same read-out and setting: the value for `CCCCCCCCC(=O)N/N=C/c1cccc(Br)c1` was 2 µM (active); that for `O=C(OCc1ccc(Cl)cc1Cl)c1cccnc1Cl` was 0.355 µM (active).

As for `CC(CC(=O)O)CC(=O)Nc1ccc(S(N)(=O)=O)cc1` (stereo not drawn), the “activity, negative = inhibition” value is -18%. Regarding `CC1=NN(c2ccccc2)C(=O)C1`, the “activity, negative = inhibition” value is 8.71%.

As to `CC(c1ccc(Cl)cc1)n1c(-c2ccc3ccccc3n2)n[nH]c1=S` (stereo not drawn), the AC50 (commonly the concentration at which the activity in the assay is half-maximal) is 0.447 µM (active).

On to `Nc1ccc(S(=O)(=O)Nc2nccs2)cc1`, for which the activity, negative = inhibition was 7.08% [at 25.6 µM]. Same read-out and setting: the result for `C=CCn1c(=O)c(C(=O)NCCN(CC)CC)c(O)c2ccccc21` reads -15.7%. As for `Cc1ccc2c(c1)C(=O)[C@@]1(O)CCN(c3ccccc3)C1=N2`, the AC50 was 7.94 µM (active). For the molecule `Cc1c(CCO)c(=O)n(C)n1C(=O)c1ccc(F)cc1`, the AC50 is 17.8 µM (active). Take `CCOC(=O)CCc1c(C)nc2ncnn2c1C`: the “activity, negative = inhibition” value was -27.2%.
